High-throughput results as filed in PubChem BioAssay.
Shown are actives, neighbours in structure and some others; about 2.9% of the full set was active somewhere.
GLP1R inv ag: inverse agonists of human GLP-1 receptor; 410,000 compounds, 1.6% hits; Potency, µM (top dose mostly 38.3 µM), for the others: top-dose activity change, negative = inhibition, most hits filed as inhibitors; P43220; HEK293 GLP-1R CRE-luciferase, luminescence, 24 h; GLP-1R form is constitutively active; AID 624417; also: potency is read from the fitted curve at half-maximal effect; % is scaled to controls: 0 for no effect and ±100 for the full control effect; nearly all actives have a fitted effect of over 55% in size
Target sequence (P43220 whole entry, looked up): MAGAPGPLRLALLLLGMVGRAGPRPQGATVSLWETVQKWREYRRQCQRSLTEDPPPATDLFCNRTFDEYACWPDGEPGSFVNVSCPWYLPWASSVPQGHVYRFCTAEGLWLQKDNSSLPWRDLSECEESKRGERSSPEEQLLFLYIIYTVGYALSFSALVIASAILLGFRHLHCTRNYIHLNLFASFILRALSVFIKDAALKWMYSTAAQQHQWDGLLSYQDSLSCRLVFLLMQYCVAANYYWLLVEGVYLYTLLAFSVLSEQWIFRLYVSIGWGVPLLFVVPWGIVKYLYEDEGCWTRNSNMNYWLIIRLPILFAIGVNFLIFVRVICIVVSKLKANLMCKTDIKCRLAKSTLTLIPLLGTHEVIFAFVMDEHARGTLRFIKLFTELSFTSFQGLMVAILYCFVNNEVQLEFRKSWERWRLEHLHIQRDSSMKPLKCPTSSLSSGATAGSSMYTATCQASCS
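Stable HEK293 clone (constitutively active GLP-1R + cAMP-response luciferase); 200 cells/uL plated, 12 h pre-culture, compound 24 hr, 37 deg C/5% CO2; detection reagent 12 min RT; luminescence.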
LDHA block: blocks human lactate dehydrogenase A | P00338 | purified LDHA, NADH/diaphorase-resazurin fluorescence; active compounds read low | activity change, % (values are at about 110 or 230 µM) | 480,000 compounds, 0.15% hits; in the data active = activity change below about -30%; inconclusive = mostly about -25% to -30%;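 also: plate controls were DMSO wells for no effect and wells without enzyme for full effect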
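Resorufin fluorescence (ex540/em590), read at 0 and 20 min after diaphorase/resazurin addition, reports the NADH left after a 5 min room-temperature reaction of 2 nM human LDH5 with 0.06 mM NADH and 0.2 mM pyruvate.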
ClpP mod: qHTS Assay for Activators of ClpP; AID 651965, 2013; Potency, µM (series often up to 57.5 µM), inactives show at the top dose activity change, negative = active; purified B. subtilis ClpP, FRET peptide cleavage, 20 min; 340,000 compounds, 1.9% hits; active = well fitted falling curve with a large enough effect; inconclusive = small, poorly fitted or top-dose-only effect; inactive = no such curve, though single readings can be large or run the other way; also: potency is read from the fitted curve at half-maximal effect; the source files actives as falling curves though it sought activators and does not explain the sign; nearly all actives have a fitted effect of over 65% in size
Target sequence (P80244 whole entry, looked up): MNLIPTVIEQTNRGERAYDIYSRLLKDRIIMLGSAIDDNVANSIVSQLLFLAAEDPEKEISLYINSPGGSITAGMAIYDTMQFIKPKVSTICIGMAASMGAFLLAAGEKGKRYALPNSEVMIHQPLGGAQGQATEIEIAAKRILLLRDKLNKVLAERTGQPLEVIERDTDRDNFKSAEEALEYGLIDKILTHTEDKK
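Purified B. subtilis ClpP, 10 microg/mL final in Tris/HCl pH8 with KCl, BSA, glycerol and Tween-20, cleaved an Abz/nitrotyrosine-quenched decapeptide. Fluorescence (ex 320, em 430) was read at 0 and 20 min at room temperature. Delta was normalized to 5.8 microM ADEP and DMSO/no-enzyme controls.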
GLP-1R agonist: GLP-1 receptor (human) agonism | HEK293 GLP-1R CRE-luciferase, luminescence, 4-6 h; cells express a hypersensitive GLP-1R form | Potency, µM (series often up to 45.6 µM), inactives show at the highest dose activation, actives largely listed as activators | 380,000 compounds, 0.007% hits | AID 624172; also: potency is read from the fitted curve at half-maximal effect; % of control where 0% means no effect
p53 reactivator: mutant p53 re-activation in reporter cells | H1299 p53-A138V BP100-luciferase reporter, luminescence, 24 h | Potency, µM (series often up to 92.2 µM), for inactives: top-dose activity change, positive = activation, hits mostly activators | 320,000 compounds, 0.063% hits; also: potency is read from the fitted curve at half-maximal effect; % of control where 0% means no effect; nearly all actives have a fitted effect of over 45% in size
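p53-null H1299 cells stably carrying temperature-sensitive p53-A138V and a BP100-luciferase reporter were pinned with compounds (4-point, 1:5 series) and held 24 hrs at 37 deg C. Luminescence was read 10 min after detection reagent.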
GLP1R cytotox: cytotoxic in the GLP-1 receptor inverse agonist counter-screen | 410,000 compounds, 0.13% hits | HEK293 cAMP-luciferase reporter cells, luminescence, 24 h | Potency, µM (series often up to 38.3 µM), without a hit: top-dose activity change, negative = inhibition, usual class: inhibitors;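 also: loss of luciferase light is scored as toxicity; potency is read from the fitted curve at half-maximal effect; % is scaled to controls: 0 for no effect and ±100 for the full control effect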
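Seeding density was 200 cells/uL; after overnight-length (12 h) culture, 23 nL compounds went on for 24 h at 37 °C. Readout used a luciferase detection reagent, luminescence taken after 12 min at room temperature.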
ClpP validation: validation of B. subtilis ClpP protease hits (inhibitors). shares compounds with ClpP mod. AID 743245. 470 compounds, 40% hits. purified B. subtilis ClpP, FRET-FV substrate cleavage, 20 min. Potency, µM (highest dose often 57.5 µM), for the others: top-dose activity change, negative = inhibition, usual class: inhibitors; also: potency is read from the fitted curve at half-maximal effect; % is scaled to controls: 0 for no effect and ±100 for the full control effect; nearly all actives have a fitted effect of over 70% in size
Active calls of the source: *; i = inactive; u = inconclusive; x = not tested or not shown; [ ] = dose if it differs, or a comment. Unless noted, calls follow the shape of the dose curve; as a rule, active = well fitted curve in the direction sought with a large enough effect; inconclusive = small, poorly fitted or top-dose-only effect, or another doubt; inactive = no such curve, though single readings can be large; an effect the other way counts as inactive or inconclusive.

SMILES	GLP1R inv ag	LDHA block	ClpP mod	GLP-1R agonist	p53 reactivator	GLP1R cytotox	ClpP validation
Nc1c(C(=O)Nc2cccc(Cl)c2Cl)sc2nc(-c3cccnc3)ccc12	11.6%	-0.6	3.98µM*	4.2%	12.4%	177.5%	0.4%
COc1ccc(C)c2sc(N(CCN(C)C)C(=O)c3ccc4ccccc4c3)nc12	u	0.0	2.4%	-0.5%	-2.1%	-22.9%	x
Cc1nn(Cc2c(F)c(F)c(F)c(F)c2F)c(C)c1NC(=O)c1c([N+](=O)[O-])c(C)nn1C	0.0%	-4.0	-1.9%	2.2%	-2.2%	1.3%	x
COc1ccc2c(=O)c(-c3ccc(OC)c(OC)c3)coc2c1	48.6%	-2.8	2.7%	15.2%	4.6%	-10.8%	x
CSc1cccc(NC(=O)c2ccc(CN3CCc4ccccc4C3)cc2)c1	u	-7.9	x	16.8%	5.2%	-7.7%	x
O=C(COc1ccccc1C(=O)NCc1ccccc1)Nc1ccc(Br)cc1	x	-0.5	3.7%	x	x	x	x
O=C(Nc1ccccc1)c1cc2c(-c3ccccc3)nn(-c3ccccc3)c2s1	-11.7%	-7.0	7.08µM*	11.2%	x	3.1%	19.3µM*
O=[N+]([O-])c1ccc(COn2nnc3ccccc32)cc1	18.9%	-5.3	x	11.7%	13.6%	-15.7%	x
O=C(CCCN1C(=O)/C(=C/c2cccs2)SC1=S)Nc1cccc(O)c1	u	-3.2	x	0.8%	u	u	x
Cc1cccc(NC(CNS(=O)(=O)c2ccc(Cl)cc2)c2ccccc2)c1 (configuration not stated)	x	5.3	x	x	x	x	x
COc1cccc(-c2cn3c(n2)sc2cc(C(=O)NC4CCCCC4)ccc23)c1	6.6%	-14.6	u	x	x	-0.6%	24.3µM*
CCN(c1ccccc1)S(=O)(=O)c1ccc(OC)c(NC(=O)c2cc(F)c(F)c(F)c2F)c1	-0.3%	-6.1	41.0%	-0.5%	0.8%	-15.8%	u
CC1=C(c2ccc(C)cc2)S(=O)(=O)N(Cc2ccc(C(=O)NCc3ccccc3)cc2)C1=O	9.5%	-6.8	5.01µM*	x	x	5.4%	-2.5%
CCN(Cc1ccccc1)C(=O)c1cccc(S(=O)(=O)N2CCN(Cc3ccccc3)CC2)c1	u	2.5	0.9%	1.5%	-5.8%	9.2%	x
COc1ccc(C(=O)COC(=O)Cn2c(C)csc2=O)c(OC)c1	27.9%	-2.3	-2.0%	6.6%	12.5%	8.5%	x
COc1cccc(NC(=O)Cn2c(-c3cncs3)nc3ccccc32)c1	-0.3%	1.5	8.91µM*	3.3%	-6.1%	-22.5%	-7.1%
NNc1nc2ccc(F)cc2s1	u	1.7	-0.9%	-5.7%	u	-8.5%	x
CCn1c(-c2cccs2)nc2ccccc21	u	-12.5	3.16µM*	13.3%	1.9%	7.7%	13.7µM*
Cc1ccc(CNC(=O)CCN2C(=O)COc3ccc(C)cc32)cc1	1.4%	0.0	0.4%	0.1%	x	-6.3%	x
CCOc1ccc(N(C(=O)CNC(=O)c2ccco2)C(C(=O)NC2CCCC2)c2ccco2)cc1 (configuration not stated)	0.1%	-2.7	3.16µM*	5.6%	25.9%	14.1%	0.2%
Fc1ccc2nc(Nc3nc4c(F)cccc4s3)sc2c1	-0.9%	-5.5	8.91µM*	-8.7%	u	12.4%	4.85µM*
Cc1nc2ccc(-c3nc4ccccc4o3)cc2[nH]1	24.4%	-2.5	3.16µM*	4.3%	u	-2.7%	15.3µM*
COc1ccc(OCc2cc(C3Nc4ccccc4C(=O)N3Cc3ccccc3)ccc2OC)cc1 (configuration not stated)	x	7.8	x	x	x	x	x
O=C(Cc1ccccc1)Nc1ccc2oc(=O)ccc2c1	-3.8%[7.66 µM]	-2.2	-1.2%	3.7%	-1.8%	-2.1%[7.66 µM]	x
Nc1nc(NCCCN2CCOCC2)nc(Nc2ccc(F)cc2)c1[N+](=O)[O-]	11.5%	2.7	-6.6%	13.8%	-13.6%	-2.8%	x
SMILES	GLP1R inv ag	LDHA block	ClpP mod	GLP-1R agonist	p53 reactivator	GLP1R cytotox	ClpP validation
COc1cc(-c2nnc(SCC(=O)N(C(C)C)C(C)C)o2)cc(OC)c1OC	x	-0.9	x	x	x	x	x
Cc1ccc2[nH]c3c(=O)n(CCN4CCNCC4)cnc3c2c1	5.0%	-1.8	8.91µM*	12.3%	0.6%	1.1%	21.7µM*
CC1CN(C(=O)c2ccccc2Nc2ccc(SC(F)F)cc2)CC(C)O1 (configuration not stated)	3.1%	6.3	x	4.6%	-2.5%	10.8%	x
Cc1ccccc1Nc1c(-c2cc(Br)ccc2F)nc2ccccn12	-6.0%	-4.4	4.47µM*	x	x	-4.7%	-7.3%
CCCCCCNc1c([N+](=O)[O-])c(=O)sc2ccccc12	u	-6.2	-0.4%	9.7%	5.3%	-4.8%	x
CN(C)S(=O)(=O)c1cccc(NC(=O)COC(=O)CCSc2ccc(Cl)cc2)c1	-1.5%	-3.3	-1.1%	3.7%	7.3%	1.5%	x
COc1ccc2[nH]c3c(c2c1)CCNC3=O	x	3.2	x	-0.6%	x	x	x
COc1cccc(-c2nc(-c3ccc(NC(=O)c4cccs4)cc3)no2)c1	11.2%	-2.8	41.0%	-12.6%	u	-0.2%	u
c1cc(SC2CCCCC2)cc(-c2nc3cnccn3c2NC2CCCCC2)c1	u	5.2	u	-5.2%	-5.2%	112.7%	x
CCc1cc2c(N3CCN(C(=O)c4ccco4)CC3)ncnc2s1	-3.6%[0.307 µM]	-0.3	2.82µM*	-1.2%	-5.8%	-1.6%[0.307 µM]	-1.2%
O=C(NCc1ccccc1)C(c1cc2ccccc2o1)n1c(=O)c(-c2cc3ccccc3[nH]2)nc2ccccc21 (configuration not stated)	u	0.9	38.0%	x	x	i	-4.2%
